Laboratory results reported in the supplement of paper PMC8371130.
Where a name gives a salt, the structure may show the parent alone.

Tested on: HL-1
Experiment: relative cell viability (CellTiter-Glo) vs DMSO control (% of DMSO control); higher = more viable cells
How it was run: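 Plating of HL-1 mouse atrial cardiomyocytes at 1000 cells per well in 384-well plates was done together with compounds at 40, 200, 1000 or 5000 nM in 0.01% DMSO. A day later the cells faced 48 h of 1% O2 and then 24 h of reoxygenation, or matching normoxia. Viability was measured via CellTiter-Glo luminescence and set relative to vehicle-treated control cells.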

[1] = oxygen condition: hypoxia 48 h (1% O2) + reoxygenation 24 h, 40 nM
[2] = oxygen condition: hypoxia 48 h (1% O2) + reoxygenation 24 h, 200 nM
[3] = oxygen condition: hypoxia 48 h (1% O2) + reoxygenation 24 h, 1000 nM
[4] = oxygen condition: hypoxia 48 h (1% O2) + reoxygenation 24 h, 5000 nM
[5] = oxygen condition: normoxia 72 h, 40 nM
[6] = oxygen condition: normoxia 72 h, 200 nM
[7] = oxygen condition: normoxia 72 h, 1000 nM
[8] = oxygen condition: normoxia 72 h, 5000 nM

Row | Structure (SMILES) | relative cell viability [1] | relative cell viability [2] | relative cell viability [3] | relative cell viability [4] | relative cell viability [5] | relative cell viability [6] | relative cell viability [7] | relative cell viability [8]
1 | CCCS(=O)(=O)Nc1ccc(F)c(C(=O)c2c[nH]c3ncc(-c4ccc(Cl)cc4)cc23)c1F [Vemurafenib] | 102 | 111 | 107 | 111 | 104 | 96.2 | 106 | 118
2 | CC[C@H](C)[C@H](N)C1=N[C@H](C(=O)N[C@@H](CC(C)C)C(=O)N[C@H](CCC(=O)[O-])C(=O)N[C@H](C(=O)N[C@H]2CCCCNC(=O)[C@H](CC(N)=O)NC(=O)[C@@H](CC(=O)[O-])NC(=O)[C@H](Cc3cnc[nH]3)NC(=O)[C@@H](Cc3ccccc3)NC(=O)[C@H]([C@@H](C)CC)NC(=O)[C@@H](CCCN)NC2=O)[C@@H](C)CC)CS1.[Zn+2] [Bacitracin zinc] | 95.4 | 107 | 109 | 123 | 105 | 107 | 109 | 117
3 | COc1cccc2c1C(=O)c1c(O)c3c(c(O)c1C2=O)C[C@@](O)(C(=O)CO)C[C@@H]3O[C@H]1C[C@H](N)[C@H](O)[C@H](C)O1 [Doxorubicin] | 63.3 | 44 | 57.3 | 16.7 | 63 | 55.4 | 52.4 | 13.7
4 | O=C(CCCN1CCC(O)(c2ccc(Cl)cc2)CC1)c1ccc(F)cc1 [Haloperidol] | 101 | 99.4 | 102 | 101 | 92.8 | 98 | 100 | 98.5
5 | Cc1nccn1CC1CCc2c(c3ccccc3n2C)C1=O (stereo unspecified) [Ondansetron] | 99.4 | 103 | 102 | 109 | 102 | 99.7 | 101 | 107
6 | COc1ccc2c(c1OC)C(=O)O[C@@H]2[C@H]1c2c(cc3c(c2OC)OCO3)CCN1C [Noscapine HCl] | 97.5 | 98 | 99.1 | 103 | 94.9 | 106 | 104 | 109
7 | O=C(CCCN1CCN(c2ccccn2)CC1)c1ccc(F)cc1 [Azaperone] | 107 | 104 | 102 | 103 | 102 | 107 | 110 | 111
8 | CC(=O)O[C@@]12CO[C@@H]1C[C@H](O)[C@@]1(C)C(=O)[C@H](O)C3=C(C)[C@@H](OC(=O)[C@H](O)[C@@H](NC(=O)OC(C)(C)C)c4ccccc4)C[C@@](O)([C@@H](OC(=O)c4ccccc4)[C@H]21)C3(C)C [Docetaxel] | 26.9 | 24.1 | 27.2 | 29.3 | 19.3 | 23 | 22.6 | 23.6
9 | O=C1[C@@H]2[C@H]3CC[C@H](C3)[C@@H]2C(=O)N1C[C@@H]1CCCC[C@H]1CN1CCN(c2nsc3ccccc23)CC1 [Lurasidone HCl] | 96.8 | 101 | 100 | 99.9 | 101 | 104 | 102 | 102
10 | C[C@](N)(Cc1ccc(O)c(O)c1)C(=O)O [Methyldopa] | 105 | 79.3 | 104 | 103 | 98.8 | 91.9 | 102 | 109
11 | N[C@@H]1CN(c2c(F)cc3c(=O)c(C(=O)O)cn([C@@H]4C[C@@H]4F)c3c2Cl)CC12CC2 [Sitafloxacin hydrate] | 101 | 98.6 | 104 | 108 | 103 | 95.3 | 99 | 108
12 | CCN(CC)CCOC(=O)c1ccc(N)cc1 [Procaine] | 100 | 102 | 109 | 108 | 105 | 104 | 105 | 110
13 | Cc1cn(-c2cc(NC(=O)c3ccc(C)c(Nc4nccc(-c5cccnc5)n4)c3)cc(C(F)(F)F)c2)cn1 [Nilotinib] | 101 | 81.4 | 107 | 111 | 105 | 104 | 104 | 108
14 | Cc1cc(C)nc(NS(=O)(=O)c2ccc(N)cc2)n1 [Sulfamethazine] | 102 | 104 | 104 | 112 | 94.6 | 104 | 105 | 119
15 | O=C(c1ccc(OCCN2CCCCC2)cc1)c1c(-c2ccc(O)cc2)sc2cc(O)ccc12 [Evista] | 111 | 107 | 106 | 54 | 112 | 107 | 109 | 68.7
16 | C[C@@H](CN1CC(=O)NC(=O)C1)N1CC(=O)NC(=O)C1 [Dexrazoxane Hydrochloride] | 98.2 | 105 | 104 | 106 | 101 | 96.3 | 92.8 | 94.8

Row | Structure (SMILES) | relative cell viability [1] | relative cell viability [2] | relative cell viability [3] | relative cell viability [4] | relative cell viability [5] | relative cell viability [6] | relative cell viability [7] | relative cell viability [8]
17 | CN(Cc1ccc(C(C)(C)C)cc1)Cc1cccc2ccccc12 [Butenafine HCl] | 98.1 | 104 | 106 | 109 | 104 | 100 | 106 | 110
18 | CN(C)[C@@H](CCOc1cccc2ccccc12)c1ccccc1 [Dapoxetine hydrochloride] | 96.3 | 102 | 99.8 | 89.2 | 101 | 103 | 104 | 76.3
19 | COC(=O)[C@H]1[C@H]2C[C@@H]3c4[nH]c5cc(OC)ccc5c4CCN3C[C@H]2C[C@@H](OC(=O)c2cc(OC)c(OC)c(OC)c2)[C@@H]1OC [Reserpine] | 112 | 106 | 107 | 110 | 102 | 103 | 103 | 113
20 | CN(C)CCCN1c2ccccc2CCc2ccccc21 [Imipramine HCl] | 98.5 | 98.9 | 96.2 | 110 | 100 | 101 | 101 | 111
21 | CC(C)C[C@H](NC(=O)[C@H](CCc1ccccc1)NC(=O)CN1CCOCC1)C(=O)N[C@@H](Cc1ccccc1)C(=O)N[C@@H](CC(C)C)C(=O)[C@@]1(C)CO1 [Carfilzomib] | 3.62 | 3.8 | 4.12 | 3.78 | 3.3 | 4.04 | 3.72 | 3.71
22 | COc1ccc(C2C(=O)c3ccccc3C2=O)cc1 [Anisindione] | 99.6 | 102 | 105 | 118 | 102 | 78.2 | 114 | 120
23 | Cc1cc(N)c2ccccc2[n+]1CCCCCCCCCC[n+]1c(C)cc(N)c2ccccc21 [Dequalinium chloride] | 101 | 104 | 101 | 112 | 93.3 | 107 | 97.3 | 101
24 | CCC[C@H](N[C@@H](C)C(=O)N1[C@H](C(=O)O)C[C@@H]2CCCC[C@@H]21)C(=O)OCC [Perindopril Erbumine] | 110 | 81 | 107 | 115 | 109 | 111 | 111 | 114
25 | Nc1[nH]cnc2ncnc1-2 [Adenine hydrochloride] | 108 | 105 | 104 | 110 | 100 | 96.4 | 103 | 107
26 | CNC[C@H](O)c1ccc(O)c(O)c1 [Epinephrine bitartrate] | 99.2 | 98.8 | 97.2 | 6.86 | 101 | 102 | 98.4 | 3.42
27 | CCOc1ccccc1OC(c1ccccc1)C1CNCCO1 (stereo unspecified) [Reboxetine mesylate] | 105 | 102 | 105 | 122 | 115 | 99.7 | 108 | 119
28 | CN1CCC(OC(c2ccccc2)c2ccccc2)CC1 [Diphenylpyraline HCl] | 102 | 96.9 | 99.3 | 110 | 96.9 | 103 | 102 | 100
29 | O=C(O)Cc1cc(I)c(Oc2ccc(O)c(I)c2)c(I)c1 [Tiratricol] | 96.6 | 99.5 | 104 | 119 | 103 | 103 | 101 | 126
30 | C[C@@](Cc1ccc(O)c(O)c1)(NN)C(=O)O [Carbidopa] | 101 | 100 | 101 | 106 | 96.4 | 96.4 | 102 | 110
31 | N=C(N)N/N=C/c1c(Cl)cccc1Cl [Guanabenz acetate] | 96.3 | 113 | 105 | 99.1 | 101 | 99.6 | 98.7 | 98.9
32 | Nc1cc(C(Cl)=C(Cl)Cl)c(S(N)(=O)=O)cc1S(N)(=O)=O [Clorsulon] | 109 | 105 | 107 | 113 | 110 | 115 | 116 | 110
